# Experimental data reported in PubChem BioAssay (EPA / NIEHS).
# Inconclusive results are not listed. The source made the active and inactive calls. How the source made its calls, unless noted: active means hit-call score of the fitted dose curve at least 0.9, where 1 is the maximum; inconclusive means response in the unintended direction; inactive means score below 0.9.
# Assay: STM_H9_OrnCyssISnorm_ratio: Stemina devTOX quickPredict H9 human embryonic stem cell (hESC)-based Assay for Ornithine (ORN):Cystine (CYSS) Ratio (AID 2283714)
# Method in brief: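 Ratio of internal-standard-normalized ornithine to cystine, measured by UPLC-HRMS in spent media from the last 24 h. H9 cells kept pluripotent, dosed 72 h with daily media and compound renewal; DMSO 0.1% serves as baseline.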
Structure (SMILES),AC50,outcome
O=C1CCC(N2C(=O)c3ccccc3C2=O)C(=O)N1 (stereo unspecified),0.121 µM (active),
CNCc1ccc(NC(=O)c2c[nH]c3c2C(=O)CCC3)cc1,,inactive
CC[C@H]1CC[C@H](NCc2cc3c(cc2OC)[C@H]2C[C@H]2C(=O)N3C)[C@H](c2ccccc2)N1,8.66 µM (active),

# Assay: CEETOX_H295R_MTT_cell_viability: Viability Assessment in the CeeTox HT-H295R MTT Assay (AID 2283718; active means hit-call score of the fitted dose curve at least 0.9, where 1 is the maximum; inactive means score below 0.9;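 on AC50: curve fitted both ways so AC50 may mark viability loss or gain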)
# Method in brief: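 MTT reduction (0.5 mg/ml, 4 h at 37 C; absorbance at 570 and 650 nm) gave viability as background-corrected percent change versus controls. H295R cells had 48 h forskolin (10 uM) prestimulation, then 48 h chemical exposure at 0.1% DMSO.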
Structure (SMILES),outcome,AC50
C=CCCCCCCCCC(=O)O,inactive,
CNS(=O)(=O)c1cc(C(=O)N2CCC(CCN3C4CCC3CC(n3c(C)nc5ccccc53)C4)(c3cccc(F)c3)CC2)c(Cl)cc1F (stereo unspecified),inactive,
COC(=O)c1c(Cl)c(Cl)c(C(=O)OC)c(Cl)c1Cl,inactive,
CC1=CC(=O)CC(C)(C)C1,inactive,
COc1ccc(-n2nc(C(F)F)cc2-c2ccc(S(C)=O)cc2)cc1 (stereo unspecified),inactive,
CCCCC(CC)COC(=O)c1ccc(C(=O)OCC(CC)CCCC)cc1 (stereo unspecified),inactive,
CCCCCCCCCCCCCCCO,,66.7 nM (active)
COc1ccc(/C=C/S(=O)(=O)NC(=O)c2ccc(C)cc2Cl)cc1,,3370 nM (active)
CC[C@H]1CC[C@H](NCc2cc3c(cc2OC)[C@H]2C[C@H]2C(=O)N3C)[C@H](c2ccccc2)N1,inactive,

# Assay: Tanguay_ZF_120hpf_ActivityScore_legacy: (Legacy) Oregon State University Tanguay Lab 120 Hour Post-fertilization zebrafish Assay Score for Activity (AID 2283742);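 on AC50: dechorionated Tropical 5D wild-type zebrafish embryos held singly per well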
# Method in brief: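 Binary scoring of mortality and morphology by brightfield at 24 and 120 hpf, summarised into one activity score from 18 components relative to DMSO. Wild-type Tropical 5D zebrafish, chorion removed at 4 hpf, static exposure 6–120 hpf, 28 °C.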
Structure (SMILES),outcome,AC50
CCCCC(CC)COC(=O)CCCCCCCCC(=O)OCC(CC)CCCC (stereo unspecified),inactive,
C=CCCCCCCCCC(=O)O,inactive,
CNS(=O)(=O)c1cc(C(=O)N2CCC(CCN3C4CCC3CC(n3c(C)nc5ccccc53)C4)(c3cccc(F)c3)CC2)c(Cl)cc1F (stereo unspecified),inactive,
COC(=O)c1c(Cl)c(Cl)c(C(=O)OC)c(Cl)c1Cl,inactive,
CCOCCO,inactive,
CC1=CC(=O)CC(C)(C)C1,inactive,
O=C1CCC(N2C(=O)c3ccccc3C2=O)C(=O)N1 (stereo unspecified),inactive,
COc1ccc(-n2nc(C(F)F)cc2-c2ccc(S(C)=O)cc2)cc1 (stereo unspecified),,151 µM (active)
C1=CCCC=CCCC=CCC1,inactive,
CCCC(=O)OCC,inactive,
Cc1ccc(C)c(O)c1,inactive,
COC(=O)CC(=O)OC,inactive,
CCCCC(CC)COC(=O)c1ccc(C(=O)OCC(CC)CCCC)cc1 (stereo unspecified),inactive,
CC(C)=CCC/C(C)=C/CO,inactive,
CNCc1ccc(NC(=O)c2c[nH]c3c2C(=O)CCC3)cc1,inactive,
CCCCCCCCCCCCCCCO,inactive,
COC(=O)c1ccccc1O,inactive,
CCc1cc(SCc2sc(-c3ccc(C(F)(F)F)cc3)nc2CN2CCN(c3ccc(OC)cc3)CC2)ccc1OCC(=O)O,,61.5 µM (active)
COc1ccc(/C=C/S(=O)(=O)NC(=O)c2ccc(C)cc2Cl)cc1,inactive,
CCOCCOCCOCCO,inactive,
Cc1ccc(S(=O)(=O)O)cc1C,inactive,
CC(=O)OCCC(C)C,inactive,
O=C(O)CC(O)C(=O)O (stereo unspecified),inactive,
O=C1CCCCCN1,inactive,
CC(C)CCCCCCCOC(=O)CCCCC(=O)OCCCCCCCC(C)C,inactive,
Clc1nc(Cl)c(Cl)c(Cl)c1Cl,inactive,
Cn1c(=O)c2c(ncn2C)n(C)c1=O,inactive,
CC[C@H]1CC[C@H](NCc2cc3c(cc2OC)[C@H]2C[C@H]2C(=O)N3C)[C@H](c2ccccc2)N1,inactive,
O=C1OC(=O)C2C3C=CC(C3)C12 (stereo unspecified),inactive,
